Holding throughout (parameters): scale not given: direction of the effect not stated beside the values
In experiment [1] the target is Protein translocase subunit SecA (Escherichia coli (strain K12)) (UniProt P10408). The experiment can be described thus: Assay to Identify E. coli SecA ATPase Inhibitors. The experiment is classed as functional. The conditions noted are these: 30 µM.
Experiment [2] deals with T1, Ubiquitin-activating enzyme e1, putative (Leishmania donovani (strain BPK282A1)) (UniProt E9BSI1).
T1 sequence (whole entry): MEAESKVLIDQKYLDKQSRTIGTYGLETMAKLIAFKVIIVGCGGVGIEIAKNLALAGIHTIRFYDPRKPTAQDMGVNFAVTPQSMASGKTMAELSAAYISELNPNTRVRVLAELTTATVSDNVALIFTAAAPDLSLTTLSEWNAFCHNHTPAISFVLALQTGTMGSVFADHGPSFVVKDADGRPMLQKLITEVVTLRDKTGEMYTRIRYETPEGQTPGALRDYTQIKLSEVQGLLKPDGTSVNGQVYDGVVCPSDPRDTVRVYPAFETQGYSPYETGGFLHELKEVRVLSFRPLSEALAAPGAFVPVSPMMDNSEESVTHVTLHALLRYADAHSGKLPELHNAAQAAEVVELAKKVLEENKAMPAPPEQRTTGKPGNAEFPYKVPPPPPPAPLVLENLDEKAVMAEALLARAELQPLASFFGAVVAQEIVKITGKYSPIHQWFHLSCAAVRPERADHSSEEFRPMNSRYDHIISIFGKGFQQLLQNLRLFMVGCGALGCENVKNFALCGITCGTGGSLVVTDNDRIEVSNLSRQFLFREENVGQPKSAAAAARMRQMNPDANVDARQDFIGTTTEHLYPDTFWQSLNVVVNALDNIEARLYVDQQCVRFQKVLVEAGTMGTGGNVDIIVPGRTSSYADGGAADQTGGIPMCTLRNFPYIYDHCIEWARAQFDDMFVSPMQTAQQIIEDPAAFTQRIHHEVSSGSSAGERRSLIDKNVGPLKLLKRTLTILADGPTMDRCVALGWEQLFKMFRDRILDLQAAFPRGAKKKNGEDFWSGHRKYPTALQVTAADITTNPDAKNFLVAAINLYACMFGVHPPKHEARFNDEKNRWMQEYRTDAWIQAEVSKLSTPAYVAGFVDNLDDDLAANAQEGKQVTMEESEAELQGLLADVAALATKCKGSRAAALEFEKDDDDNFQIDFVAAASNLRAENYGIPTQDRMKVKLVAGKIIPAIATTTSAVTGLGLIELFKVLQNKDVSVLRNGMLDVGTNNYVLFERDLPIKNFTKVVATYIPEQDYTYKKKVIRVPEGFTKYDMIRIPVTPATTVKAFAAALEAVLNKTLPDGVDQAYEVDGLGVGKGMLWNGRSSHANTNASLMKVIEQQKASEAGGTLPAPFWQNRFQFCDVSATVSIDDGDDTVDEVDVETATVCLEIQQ
The experiment can be described thus: Leishmania donovani Ubiquitin Activating Enzyme (LdE1). It counts as functional. The conditions noted are these: 30 µM.

The target in experiment [3] is AMP-activated protein kinase, AMPK (Homo sapiens) (UniProt P54646+O43741+P54619+Q9UGJ0+Q9Y478+Q13131+Q9UGI9). The experiment can be described thus: AMP-dependent Kinase enzyme assay. An in vitro enzyme assay that detects ADP turnover that is directly proportional to AMPK activity. This uses naive AMPK that is activated during the assay with MK-8722. It counts as functional. The conditions noted are these: 30 µM.

Experiment [4] deals with Sialic acid-binding Ig-like lectin 9 (Homo sapiens) (UniProt Q9Y336). Nature of the experiment: Hs-Siglec9 ALPHAscreen SOP 20170721. The conditions noted are these: 10 µM. In general terms: Alpha assays give light when donor and acceptor beads are brought close together.
Chain of Sialic acid-binding Ig-like lectin 9 (Homo sapiens) (Q9Y336 whole entry): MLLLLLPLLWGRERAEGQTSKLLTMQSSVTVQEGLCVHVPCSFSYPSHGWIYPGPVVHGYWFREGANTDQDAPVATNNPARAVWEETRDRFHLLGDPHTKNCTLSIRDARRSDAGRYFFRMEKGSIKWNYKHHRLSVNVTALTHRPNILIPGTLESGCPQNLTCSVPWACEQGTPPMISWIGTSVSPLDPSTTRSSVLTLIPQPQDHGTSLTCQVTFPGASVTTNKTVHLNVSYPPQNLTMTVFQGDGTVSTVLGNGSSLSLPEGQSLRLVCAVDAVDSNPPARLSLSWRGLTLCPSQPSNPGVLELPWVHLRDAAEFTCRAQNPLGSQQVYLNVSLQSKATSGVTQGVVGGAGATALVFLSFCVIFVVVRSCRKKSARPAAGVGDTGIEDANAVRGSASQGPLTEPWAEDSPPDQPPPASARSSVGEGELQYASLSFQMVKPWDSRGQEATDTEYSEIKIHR
Experiment [5] has as its system Trypanosoma cruzi. The experiment can be described thus: Trypanosoma cruzi phosphomannomutase and mannose-1-phosphate guanylyltransferase assay. The experiment is classed as functional. The conditions noted are these: 10 µM.
The target in experiment [6] is T2, Arginase-2, mitochondrial (Homo sapiens) (UniProt P78540).
T2 sequence (whole entry): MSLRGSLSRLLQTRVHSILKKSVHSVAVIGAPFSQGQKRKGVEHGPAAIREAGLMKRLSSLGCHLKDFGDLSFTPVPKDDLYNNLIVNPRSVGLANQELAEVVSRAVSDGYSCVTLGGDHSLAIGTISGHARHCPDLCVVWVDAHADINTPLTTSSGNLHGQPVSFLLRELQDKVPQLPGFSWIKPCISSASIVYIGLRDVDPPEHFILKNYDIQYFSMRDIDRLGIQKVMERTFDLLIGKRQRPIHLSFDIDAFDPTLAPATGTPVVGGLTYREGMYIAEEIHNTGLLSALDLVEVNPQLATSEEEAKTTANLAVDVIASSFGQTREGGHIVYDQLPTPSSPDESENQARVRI
Nature of the experiment: in vitro enzyme assay to detect the production of urea directly proportional to the activity of Arginase II. Further: in the data most compounds retested in dose-response had high values. The conditions noted are these: 33.3 µM. It counts as functional.

Experiment [7] has as its target T3, Proteasome subunit beta (Trypanosoma cruzi) (UniProt O96673).
T3 sequence (whole entry): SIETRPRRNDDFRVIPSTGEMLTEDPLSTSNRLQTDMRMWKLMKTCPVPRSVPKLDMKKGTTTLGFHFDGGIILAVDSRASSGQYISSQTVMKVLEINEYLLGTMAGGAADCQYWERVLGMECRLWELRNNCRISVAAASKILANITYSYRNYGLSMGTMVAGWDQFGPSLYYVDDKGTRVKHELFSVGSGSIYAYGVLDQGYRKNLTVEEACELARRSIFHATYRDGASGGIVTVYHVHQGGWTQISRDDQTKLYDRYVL
The experiment can be described thus: Trypanosoma cruzi proteasome chymotrypsin-like activity (TcProtChymo) assay. Further: in the data most compounds retested in dose-response had high values. It counts as functional. The conditions noted are these: 9.37 µM.

The species entered for experiment [8] is Homo sapiens. Nature of the experiment: To identify inhibition of the IFN signalling (Jak-Stat) pathway via expression of an eGFP reporter gene under the control of an IFN-stimulated response element (ISRE) containing MxA promoter. The conditions noted are these: 30 µM. The experiment is classed as functional.
Experiment [9] addresses T4, Tyrosyl-tRNA synthetase, putative (Trypanosoma cruzi (strain CL Brener)) (UniProt Q4DSP6).
T4 sequence (whole entry): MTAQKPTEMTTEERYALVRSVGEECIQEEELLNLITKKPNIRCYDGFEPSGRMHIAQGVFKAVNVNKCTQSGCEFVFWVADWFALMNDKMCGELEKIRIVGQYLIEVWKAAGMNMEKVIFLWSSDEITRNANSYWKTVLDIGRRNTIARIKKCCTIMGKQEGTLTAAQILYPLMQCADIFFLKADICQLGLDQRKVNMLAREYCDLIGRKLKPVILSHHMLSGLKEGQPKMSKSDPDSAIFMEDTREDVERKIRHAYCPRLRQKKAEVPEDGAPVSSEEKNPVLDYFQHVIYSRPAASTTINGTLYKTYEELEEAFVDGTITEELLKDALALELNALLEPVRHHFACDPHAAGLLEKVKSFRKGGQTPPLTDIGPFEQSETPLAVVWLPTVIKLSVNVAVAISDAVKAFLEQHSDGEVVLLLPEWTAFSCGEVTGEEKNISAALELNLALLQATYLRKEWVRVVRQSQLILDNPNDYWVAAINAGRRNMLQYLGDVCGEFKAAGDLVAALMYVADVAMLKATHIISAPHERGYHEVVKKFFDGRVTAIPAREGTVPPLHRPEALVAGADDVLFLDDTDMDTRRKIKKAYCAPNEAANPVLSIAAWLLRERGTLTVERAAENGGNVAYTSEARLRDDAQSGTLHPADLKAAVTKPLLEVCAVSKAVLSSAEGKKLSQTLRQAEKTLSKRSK
The experiment can be described thus: Trypanosoma cruzi tyrosyl tRNA synthetase (TcYRS) _High Tyrosine SOP. Further: in the data most compounds retested in dose-response had high values. The experiment is classed as functional. The conditions noted are these: 30 µM.

Experiment [10] deals with T4, Tyrosyl-tRNA synthetase, putative (Trypanosoma cruzi (strain CL Brener)). The experiment can be described thus: Trypanosoma cruzi tyrosyl tRNA synthetase (TcYRS) SOP. It counts as functional. The conditions noted are these: 30 µM.
The target in experiment [11] is Chromo domain-containing protein 1 (Saccharomyces cerevisiae (strain ATCC 204508 / S288c) (Baker's yeast)) (UniProt P32657). Nature of the experiment: ScCHD-1 Enzyme Inhibition Assay. Further: in the data most compounds retested in dose-response had high values. The experiment is classed as functional. The conditions noted are these: 30 µM.
Chain of Chromo domain-containing protein 1 (Saccharomyces cerevisiae (strain ATCC 204508 / S288c) (Baker's yeast)) (P32657 whole entry, the tested form may be a part): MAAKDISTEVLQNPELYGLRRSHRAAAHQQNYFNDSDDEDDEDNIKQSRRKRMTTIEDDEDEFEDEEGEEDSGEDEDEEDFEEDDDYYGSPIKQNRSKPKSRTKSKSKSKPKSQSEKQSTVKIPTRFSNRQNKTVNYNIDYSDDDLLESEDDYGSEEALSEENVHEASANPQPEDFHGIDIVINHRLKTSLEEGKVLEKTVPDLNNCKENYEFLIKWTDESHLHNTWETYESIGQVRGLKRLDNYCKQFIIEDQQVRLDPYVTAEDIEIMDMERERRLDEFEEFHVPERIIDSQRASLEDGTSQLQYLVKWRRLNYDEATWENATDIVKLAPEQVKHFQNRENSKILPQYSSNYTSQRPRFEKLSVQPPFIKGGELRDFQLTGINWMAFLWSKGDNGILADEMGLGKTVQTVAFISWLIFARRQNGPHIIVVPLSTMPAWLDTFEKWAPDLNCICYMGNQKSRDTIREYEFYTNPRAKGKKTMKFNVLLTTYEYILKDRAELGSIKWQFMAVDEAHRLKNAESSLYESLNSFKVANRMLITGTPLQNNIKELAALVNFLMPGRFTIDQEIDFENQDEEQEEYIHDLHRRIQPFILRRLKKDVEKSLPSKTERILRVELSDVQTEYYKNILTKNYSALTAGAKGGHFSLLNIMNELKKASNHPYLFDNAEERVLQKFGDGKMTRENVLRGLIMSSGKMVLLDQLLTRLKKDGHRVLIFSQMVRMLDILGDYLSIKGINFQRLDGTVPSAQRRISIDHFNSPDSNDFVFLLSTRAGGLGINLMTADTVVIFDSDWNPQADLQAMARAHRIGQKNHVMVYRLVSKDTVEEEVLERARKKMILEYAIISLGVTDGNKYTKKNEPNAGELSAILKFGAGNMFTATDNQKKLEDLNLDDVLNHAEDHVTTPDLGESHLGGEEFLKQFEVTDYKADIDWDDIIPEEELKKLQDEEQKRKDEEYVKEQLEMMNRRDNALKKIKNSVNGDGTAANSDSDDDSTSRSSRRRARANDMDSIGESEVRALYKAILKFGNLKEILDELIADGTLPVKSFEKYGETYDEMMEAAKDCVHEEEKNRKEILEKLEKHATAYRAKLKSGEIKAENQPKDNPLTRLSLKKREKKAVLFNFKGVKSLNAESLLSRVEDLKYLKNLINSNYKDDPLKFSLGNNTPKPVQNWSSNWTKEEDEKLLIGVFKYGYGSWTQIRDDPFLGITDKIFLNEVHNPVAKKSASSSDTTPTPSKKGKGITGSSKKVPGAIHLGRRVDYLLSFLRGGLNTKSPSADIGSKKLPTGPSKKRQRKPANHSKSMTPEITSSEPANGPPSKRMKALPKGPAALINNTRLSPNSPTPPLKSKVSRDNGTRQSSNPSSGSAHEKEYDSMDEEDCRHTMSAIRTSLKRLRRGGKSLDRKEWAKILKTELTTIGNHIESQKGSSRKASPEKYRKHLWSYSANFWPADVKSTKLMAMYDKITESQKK

Structures are written as SMILES. For some of these results: Entries with a potency or affinity are not part of this list.

Chain of Protein translocase subunit SecA (Escherichia coli (strain K12)) (P10408 whole entry): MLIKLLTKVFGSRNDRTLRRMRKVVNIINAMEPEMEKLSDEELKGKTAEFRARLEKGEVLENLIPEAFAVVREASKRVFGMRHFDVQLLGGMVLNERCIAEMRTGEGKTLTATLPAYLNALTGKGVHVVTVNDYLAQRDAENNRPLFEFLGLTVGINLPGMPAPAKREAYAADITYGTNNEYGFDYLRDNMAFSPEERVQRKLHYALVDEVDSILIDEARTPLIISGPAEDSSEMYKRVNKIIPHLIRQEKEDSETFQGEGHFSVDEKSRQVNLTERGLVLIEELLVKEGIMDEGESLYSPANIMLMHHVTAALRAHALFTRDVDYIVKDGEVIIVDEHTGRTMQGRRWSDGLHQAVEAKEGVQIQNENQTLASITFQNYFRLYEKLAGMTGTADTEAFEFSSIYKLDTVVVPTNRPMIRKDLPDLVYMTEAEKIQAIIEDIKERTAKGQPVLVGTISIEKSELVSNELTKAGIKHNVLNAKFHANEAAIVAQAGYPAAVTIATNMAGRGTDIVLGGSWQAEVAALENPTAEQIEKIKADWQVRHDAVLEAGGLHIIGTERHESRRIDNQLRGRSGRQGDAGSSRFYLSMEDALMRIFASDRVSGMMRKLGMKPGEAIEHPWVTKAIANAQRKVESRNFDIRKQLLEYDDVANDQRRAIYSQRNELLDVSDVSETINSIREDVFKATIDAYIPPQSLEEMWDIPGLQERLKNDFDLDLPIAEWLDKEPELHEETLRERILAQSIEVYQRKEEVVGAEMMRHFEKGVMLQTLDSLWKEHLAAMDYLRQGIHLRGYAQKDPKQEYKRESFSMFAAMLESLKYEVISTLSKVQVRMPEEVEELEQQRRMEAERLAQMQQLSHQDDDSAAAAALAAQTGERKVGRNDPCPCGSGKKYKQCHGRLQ

On to `CN1CCOC(CNCCc2ccccn2)C1` (stereo unspecified), for which the Percent Effect is -2.22% in experiment [1]; 20.2% in experiment [2]; -8.39% in [3]; -6.71% in [4]; -3.31% in experiment [5]; 5.7% in [6]. Also, the Percent Effect is 5.32% in experiment [7]; 16.5% in [8]; 8.37% in experiment [9]; 16.5% in [10]; -2.67% in experiment [11].

In the case of `O=C1[C@@H]2CCN(Cc3ccoc3)C[C@@H]2OCCN1c1ccccc1`, the Percent Effect was -5.21% in [1]; 10.7% in [2]; 13% in experiment [3]; 1.36% in experiment [4]; -2.95% in experiment [5]; 8.16% in experiment [6]. The Percent Effect was 5.02% in [7]; 5.67% in experiment [8]; 3.19% in experiment [9]; 11.5% in experiment [10]; 1.78% in experiment [11].

For `O=C(C1CCC1)N1CCCC1c1nnc2n1CCCCC2` (stereo unspecified), the Percent Effect in [1] was -0.546%; in [2], 13.5%; in experiment [3] it was -1.97%; in experiment [4], -4.28%; in experiment [5], 2.34%; in experiment [6] it was 33.3%. Moreover, the Percent Effect in [7] came out at 9.89%; in [8], 27.9%; in experiment [9] it was 11.9%; in experiment [10] it was 15.8%; in [11], 2.32%.

For the compound `O=C(NCc1ccco1)[C@H]1C[C@H]2OCC[C@H]2N(C(=O)c2ccncc2)C1`, the Percent Effect is -2.12% in experiment [1]; -2.67% in [2]; 11.1% in [3]; 21.8% in [4]; 0.193% in experiment [5]; -50% in [6]. The Percent Effect in [7] was 7.18%; in experiment [8], -21.2%; in experiment [9] it was 3.12%; in experiment [10] it was 2.5%; in experiment [11], -1.86%.

In the case of `COc1ccc(C2CCCN2C(=O)c2csc(NC(C)=O)n2)cc1` (stereo unspecified), the Percent Effect was -5.5% in experiment [1]; 18.2% in [2]; 41.8% in experiment [3]; -5.49% in experiment [4]; -3.37% in experiment [5]; 2.85% in experiment [6]. The Percent Effect was 4.56% in [7]; 17.3% in [8]; 6.8% in experiment [9]; 12.2% in experiment [10]; -8.21% in [11].

Take `CCc1cnc(C)nc1NCCN1CCCCCC1`: the Percent Effect in experiment [1] is -0.998%; in experiment [2] it was 5.2%; in [3], -1.3%; in experiment [4] it was 10.8%; in experiment [5], -0.295%; in experiment [6] it was 0%. Moreover, the Percent Effect in [7] is 14.3%; in experiment [8], 0.592%; in experiment [9] it was 14%; in experiment [10] it was 16.1%; in experiment [11], -4.71%.

For `COCCc1noc(CNCC2CCCN2c2cccnn2)n1` (stereo unspecified), the Percent Effect in experiment [1] was -4.29%; in experiment [2], 18.2%; in [3], -3.94%; in experiment [4], -5.52%; in [5] it was 4.41%; in experiment [6] it was -5.68%. In addition, the Percent Effect in experiment [7] is 20.8%; in experiment [8], 2.37%; in experiment [9] it was 10.5%; in experiment [10], 32.9%; in experiment [11] it was -23.1%.

For the compound `CC(C)c1cc(NC(=O)CN2CCc3c(nc(C(C)C)n3C)C2)on1`, the Percent Effect was -0.514% in experiment [1]; 0% in experiment [2]; -3.17% in [3]; 8.75% in experiment [4]; 2.62% in [5]; -4.98% in experiment [6]. For the same compound, the Percent Effect in experiment [7] is 17.9%; in experiment [8] it was 12%; in experiment [9] it was 5.83%; in [10], 9.76%; in experiment [11] it was -7.27%.

Turning to `O=C1COc2c(cccc2C(=O)N2CCCCC2Cn2cccn2)N1` (stereo unspecified), the Percent Effect in experiment [1] was -1.42%; in experiment [2], 10.4%; in [3] it was 2.71%; in experiment [4] it was 5.65%; in [5], -2.84%; in experiment [6] it was 3.16%. For the same compound, the Percent Effect was 14.6% in experiment [7]; 10.8% in experiment [8]; 6.67% in experiment [9]; 11.8% in [10]; -12.7% in experiment [11].

In the case of `Cc1ccc(NC2CCN(C(=O)Cc3csc(C)n3)CC2)nn1`, the Percent Effect in [1] was -0.935%; in experiment [2], 21.6%; in experiment [3], -5.18%; in [4], -3.82%; in [5], -8.02%; in experiment [6] it was 1.2%. Besides, the Percent Effect in experiment [7] is 18.6%; in experiment [8] it was 4.91%; in experiment [9], 7.39%; in [10], 16.1%; in experiment [11], -4.45%.

As to `O=C1CCCCN1c1cccc(CNC2CCCC2)c1`, the Percent Effect was -1.28% in experiment [1]; 0% in experiment [2]; 5.47% in experiment [3]; 3.26% in experiment [4]; 2.06% in experiment [5]; 2.74% in experiment [6]. Moreover, the Percent Effect in [7] is 8.49%; in experiment [8], -9.59%; in [9], 2.86%; in experiment [10] it was 7.06%; in experiment [11], -7.72%.

(Values after ChEMBL document CHEMBL3988442, “University of Dundee, Small-Polar-MMV Screening Library” (2021).)
